AMA1-RON2 inh: qHTS for Inhibitors of AMA1-RON; Towards Development of Antimalarial Drug Lead: Primary Screen; Plasmodium falciparum AMA1 (3D7) - RON2 peptide interaction; AlphaScreen AMA1-biotinylated RON2 peptide binding; Potency, µM (titrated, usually from 58.2 µM), without a hit: top-dose activity change, negative = inhibition, usual class: inhibitors; hit rate 0.2% among 360,000; AID 720542, 2013;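 note: 0% = vehicle wells and -100% = peptide control; nearly all actives have a fitted effect of over 45% in size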
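AMA1 (3D7) with his tag at 25 nM final met compounds first, then biotinylated RON2 peptide at 25 nM; detection used donor plus acceptor beads, 10 µg/mL apiece, read by AlphaScreen after 30 min at room temperature.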
Pf growth 96h: Primary qHTS for delayed death inhibitors of the malarial parasite plastid, 96 hour incubation. P. falciparum luciferase reporter growth, 96 h. Potency, µM (series often up to 28.7 µM), for inactives: top-dose activity change, negative = inhibition, actives largely listed as inhibitors. AID 504834, 2011. hit rate 6.9% among 320,000; note: % is set by controls: 0 for no effect and ±100 for the full control effect
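Delayed-death screen, second-generation endpoint: infected erythrocytes, 2% hematocrit, 0.05% parasitemia final; 96 hours at 37 C, 5% CO2; luciferase detection reagent; luminescence decrease equals reduced growth.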
Pf growth 48h: Primary qHTS for delayed death inhibitors of the malarial parasite plastid, 48 hour incubation; P. falciparum luciferase growth in erythrocytes, 48 h; Potency, µM (doses to about 28.7 µM), for the others: at the highest dose activity change, negative = inhibition, hits mostly inhibitors; hit rate 5.9% among 310,000; AID 504832, 2011; note: % is set by controls: 0 for no effect and ±100 for the full control effect
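Read-out is firefly luciferase luminescence from an integrated reporter in P. falciparum, so falling signal marks reduced parasite growth. Infected erythrocytes were at 2% hematocrit and 0.1% parasitemia (final) in Albumax-supplemented RPMI 1640.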
NS1 function inh: qHTS Assay for Inhibitors of Influenza NS1 Protein Function; Potency, µM (series often up to 46.1 µM), for inactives: top-dose activity, positive = more growth; hit rate 0.4% among 270,000; AID 2326, 2010; calls by dose curve; note: actives are rising curves; nearly all actives have a fitted effect of over 50% in size
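A cell-based growth assay was used: compounds that relieve NS1-induced slow growth of budding yeast raise OD600. Assay medium was yeast nitrogen base with ammonium sulphate and -URA supplement, pH 6.0, with 2% galactose.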
Sm TGR block: qHTS Assay for the Inhibitors of Schistosoma Mansoni Peroxiredoxins. Schistosoma mansoni thioredoxin glutathione reductase (TGR), Q962Y6. purified TGR, DTNB reduction, TNB absorbance 405 nm. Potency, µM (doses to about 114 µM), without a hit: at the highest dose activity change, negative = inhibition, hits mostly inhibitors. hit rate 3% among 360,000. AID 485364, 2010; note: % is set by controls: 0 for no effect and ±100 for the full control effect; nearly all actives have a fitted effect of over 60% in size
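Kinetic colorimetric format: TGR-catalysed, NADPH-driven DTNB reduction monitored via TNB absorbance. Enzyme dispensed at 20 nM; compound exposure 15 min at room temperature before reaction start.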
Active calls of the source: *; u = inconclusive; x = no result given; [ ] = dose if it differs, or a comment. Shown are actives, neighbours in structure and some others; about 11% of the full set was active somewhere. Unless noted, calls come from the whole dose curve; as a rule, active = well fitted curve in the direction sought with a large enough effect; inconclusive = small, poorly fitted or top-dose-only effect, or another doubt; inactive = no such curve, though single readings can be large; an effect the other way counts as inactive or inconclusive. Potency is the fitted concentration of half-maximal effect.

SMILES	AMA1-RON2 inh	Pf growth 96h	Pf growth 48h	NS1 function inh	Sm TGR block
CCN(CC)S(=O)(=O)c1cccc(NC(=O)CNc2cccc(S(=O)(=O)N3CCCC3)c2)c1	-5%	u	u	4%	1%
Cc1cccc(NS(=O)(=O)c2ccc3c(c2)Cc2cc(S(=O)(=O)Nc4cccc(C)c4C)ccc2-3)c1C	5%	25%	9.3µM*	21%	-7%
Cn1c(C(=O)NCCCN2CCCCCC2)cc2c(=O)n(C)c3ccccc3c21	-4%	u	3.3µM*	3%	u
COc1cc2nncc(SCc3ccc(Cl)c(Cl)c3)c2cc1OC	x	x	x	-8%	x
CCC1CN(C)C2Cc3c([nH]c4ccccc34)C(=O)CC1C2C(=O)OC (stereo unspecified)	0%	4%	-7%	1%	45µM*
O=C(O)C1=CCCc2ccc(F)cc21	1%	x	x	x	x
COc1ccc(CCNC(=O)C2CCCN2C(=O)Nc2ccc(Cl)cc2)cc1OC (stereo unspecified)	8%	4%	-27%	0%	3%
OC1(c2ccccc2)CC(c2ccccc2)c2ccccc2O1 (stereo unspecified)	0%	x	x	x	x
CCOc1ccccc1N1C(=O)CC(Sc2n[nH]c(-c3ccccc3)n2)C1=O (stereo unspecified)	57%	-15%	-20%	-52%	0.56µM*
C[C@H]1CN([C@@H](C)CO)C(=O)c2cccc(NC(=O)C3CC3)c2O[C@H]1CN(C)S(=O)(=O)c1cccs1	0%	x	x	x	x
COc1ccc(CCNC(=O)Cn2nc(C)n3nc(-c4ccccc4)cc3c2=O)cc1OC	-5%	-14%	11%	6%	0%
Cc1cc(C(=O)N2CCCC(N3CCN(c4cccc(C(F)(F)F)c4)CC3)C2)no1 (stereo unspecified)	-1%	1%	u	-9%	-4%
COc1ccc(NC(=O)Nc2cccc3c2O[C@@H](CN(C)CC2CCCCC2)[C@@H](C)CN([C@H](C)CO)C3=O)cc1	10%	x	x	x	x
CCCCC(CC)C(=O)NCCCN1CCN(CCCNC(=O)C(CC)CCCC)CC1 (stereo unspecified)	-2%	-2%	5.9µM*	11%	u
CC(=O)c1ccc(Nc2nc(-c3ccccc3)nc3ccccc23)cc1	8%	x	x	x	x
C=CCn1c(O)c(C(C)=Nc2ccc(N(C)C)cc2)c(=O)[nH]c1=O	-12%	x	12µM*	-6%	8%
CCc1nnc(SCc2ccc(F)cc2Cl)c2cc3sc(C)cc3n12	x	x	x	x	6%
Cc1nn(CC(O)CN2c3ccccc3Sc3ccccc32)c(C)c1Br (stereo unspecified)	u	2.6µM*	x	-81%	7%
O=C(CN1C(=O)c2ccccc2C1=O)NC1CCS(=O)(=O)C1 (stereo unspecified)	-1%	x	x	x	x
COC(=O)[C@]12CCCCC=C1N(Cc1ccc3c(c1)OCO3)C(=O)[C@H](CC(=O)N1CCCCC1)C2	4%	x	x	x	x
NS(=O)(=O)c1ccc(NC(=O)N2c3ccccc3Sc3ccccc32)cc1	-6%	2.3µM*	u	2%	-7%
Cc1nc(NC(=O)c2cccs2)ccc1Br	1%	22%	319%	-8%	-4%
Cc1ccc(Nc2nc3ccc(Cl)cc3n3cnnc23)cc1F	15%	u	10µM*	-4%	3%
CC1CC1C(=O)Nc1nc(-c2ccccn2)cs1 (stereo unspecified)	22%	3.7µM*	x	-14%	4%
c1ccc(CSc2nnc3c(n2)OC(c2ccco2)Nc2ccccc2-3)cc1 (stereo unspecified)	4%	-5%	u	17%	11µM*
SMILES	AMA1-RON2 inh	Pf growth 96h	Pf growth 48h	NS1 function inh	Sm TGR block
O=C(NC(=S)Nc1ccccc1[N+](=O)[O-])c1ccco1	5%	u	33%	x	50µM*
Cc1c(C(=O)NCc2ccccn2)sc2nc(-c3ccc(F)cc3)cn12	17%	u	u	-11%	-15%
CNC(=S)NC1CC2CCCC(C1)N2Cc1ccco1 (stereo unspecified)	-1%	34%	12%	13%	5%
Cc1cccc(C)c1NC(=O)CSc1nnc(-c2ccco2)c(-c2ccco2)n1	-20%	10%	15%	u	1.8µM*
Cc1nc2nc(SCc3ccc(F)cc3Cl)nn2c(C)c1Cc1ccccc1	x	x	x	x	10%
O=C(Nc1ncc(Cc2cccc(Cl)c2)s1)c1ccc([N+](=O)[O-])cc1	33%[11.6 µM]	13µM*	u	6%	-18%
COc1cccc(NC(=O)C(OC(=O)c2cnc(C)cn2)c2ccccc2)c1 (stereo unspecified)	6%	5%	u	x	-1%
Cc1cc(C(=O)Nc2cc(Br)ccc2O)on1	-2%	6%	5.2µM*	-38%	4%
Cc1ccc(-c2nn3c(=O)cc(CN4CCN(C(=O)/C=C/c5ccccc5)CC4)nc3s2)cc1	x	x	x	x	2%
O=C1CC(c2ccc3c(c2)OCCO3)Oc2ccc([N+](=O)[O-])cc21 (stereo unspecified)	-6%	448%	111%	-4%	89µM*
CC(=O)c1cccc(NC(=O)CSc2ncc(C(=O)Nc3ccccc3)c(=O)n2C)c1	-1%	-3%	51%	x	0%
COc1ccc2[nH]c(-c3cccc(F)c3)cc(=O)c2c1	-2%	5.2µM*	u	-10%	-2%
CCCCCCN1CC(=O)N2[C@@H](Cc3c([nH]c4ccccc34)C2(C)C)C1=O	0%	0%	-22%	5%	9%
Nc1nc(-c2ccc(S(=O)(=O)N3CCCCC3)cc2)cs1	-4%	13µM*	u	x	-5%
COc1ccc(CCNC(=O)CSc2ccc(-c3ccco3)nn2)cc1	2%	-26%	-12%	x	13µM*
c1cc(Nc2ncnc3sc4c(c23)CCC4)ccn1	14%	14%	1.7µM*	5%	x
Cn1nc(C(F)(F)F)c(-c2cccc(C(F)(F)F)c2)c1NC(=O)Nc1ccc(F)cc1	-3%	1.3µM*	0.93µM*	0%	0%
O=c1c(C(c2ccc(F)cc2)c2c(O)nc3n(c2=O)CCCS3)c(O)nc2n1CCCS2	7%	0%	-2%	1%	1.8µM*
CCOc1ccc(-c2cc(C(=O)Nc3ccc4c(c3)OCCO4)c3ccccc3n2)cc1	-1%	31%	108%	-3%	-16%
COCCNC(=O)C(NC(=O)C1CCCCC1)C12CC3CC(CC(C3)C1)C2 (stereo unspecified)	2%	1.5µM*	u	-3%	21%
COc1cc(CN(C)CC(=O)c2[nH]c(C)c(C(C)=O)c2C)ccc1OC(F)F	-1%	u	u	3%	22µM*
O=C(NCc1ccco1)/C(=C\c1ccco1)NC(=O)c1ccccc1Cl	3%	-26%	u	-8%	-34%
